High-throughput results deposited in PubChem BioAssay by National Center for Advancing Translational Sciences (NCATS).
Rab9 prom act: qHTS Assay for Rab9 Promoter Activators; Huh7 Rab9 promoter-luciferase reporter, luminescence, 24 h; AID 485297, 2010; Potency, µM (series often up to 9.22 µM), without a hit: top-dose activation, negative = inhibition, hits mostly activators; 320,000 compounds, 2.8% hits; also: % of control where 0% means no effect; nearly all actives have a fitted effect of over 60% in size
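Stable Rab9-luc Huh7, 1500 cells/well, 2 h settle; cmpd in DMSO, 24 h, 37 °C/5% CO2; luciferase reagent 10 min RT; luminescence.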
SMN2 splice enh: qHTS Assay for Enhancers of SMN2 Splice Variant Expression | HEK293 SMN2-luciferase splicing reporter, luminescence, 30-36 h | Potency, µM (titrated, usually from 46.1 µM), for inactives: top-dose activity change, positive = activation, hits mostly activators | 210,000 compounds, 2.8% hits; also: % of control where 0% means no effect; nearly all actives have a fitted effect of over 55% in size
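qHTS luciferase splicing reporter: luminescence rises when SMN2 exon 7 is included in transfected HEK293 cells. Compound exposure lasted 30-36 h at 37C, with 4.5 mM final sodium butyrate as control, followed by a ONE-Glo read.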
Luc counter: Counterscreen for Luciferase (Kinase-Glo TM) Inhibition; Potency, µM (series often up to 38.3 µM), without a hit: top-dose activity change, negative = inhibition, actives largely listed as inhibitors; AID 1379, 2008; Kinase-Glo luciferase, ATP luminescence, 8 min; Luciferin 4-monooxygenase (Photuris pensylvanica), Q27757; 200,000 compounds, 0.28% hits; also: % is scaled to controls: 0 for no effect and ±100 for the full control effect; nearly all actives have a fitted effect of over 60% in size
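Compounds were added to a substrate mix at pH 7.2 (50 mM imidazole, 10 uM ATP, within the enzyme's linear range), followed by Kinase-Glo detection reagent; luminescence was measured after 8 minutes at ambient temperature.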
FLuc counter: qHTS profiling assay for firefly luciferase inhibitor/activator using purifed enzyme and Km concentrations of substrates (counterscreen for miR-21 project) | AID 588342, 2011 | Luciferin 4-monooxygenase (Photinus pyralis), P08659 | Potency, µM (titrated, usually from 57.5 µM), without a hit: top-dose activity change, negative = inhibition, usual class: inhibitors | 360,000 compounds, 6.9% hits | purified FLuc, Km substrates, luminescence inhibition;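 also: plate controls were vehicle for no effect and reference inhibitor for full effect; nearly all actives have a fitted effect of over 55% in size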
Target sequence (P08659 whole entry, looked up): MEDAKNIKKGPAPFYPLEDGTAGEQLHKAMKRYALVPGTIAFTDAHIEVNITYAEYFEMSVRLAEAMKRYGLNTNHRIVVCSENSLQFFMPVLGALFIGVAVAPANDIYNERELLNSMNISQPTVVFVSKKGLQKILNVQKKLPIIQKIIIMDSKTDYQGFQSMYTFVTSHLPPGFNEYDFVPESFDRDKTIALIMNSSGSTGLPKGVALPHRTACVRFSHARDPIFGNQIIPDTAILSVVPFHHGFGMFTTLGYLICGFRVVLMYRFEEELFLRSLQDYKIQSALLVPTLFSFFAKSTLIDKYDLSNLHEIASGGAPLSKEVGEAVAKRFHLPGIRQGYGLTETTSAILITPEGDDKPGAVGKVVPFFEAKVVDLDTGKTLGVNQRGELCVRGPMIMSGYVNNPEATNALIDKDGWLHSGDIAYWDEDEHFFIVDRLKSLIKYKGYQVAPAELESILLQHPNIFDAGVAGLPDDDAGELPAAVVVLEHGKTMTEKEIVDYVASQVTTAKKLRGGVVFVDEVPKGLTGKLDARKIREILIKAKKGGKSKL
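Purified P. pyralis luciferase, 10 nM final, with Km-level 10 uM D-luciferin and 10 uM ATP in 50 mM Tris acetate pH 7.5, 10 mM Mg acetate, 0.01% Tween-20, 0.05% BSA; 6-point qHTS titration about 60 µM downward; luminescence read.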
ELG1 genotoxic: qHTS screen for small molecules that induce genotoxicity in human embryonic kidney (HEK293T) cells expressing luciferase-tagged ELG1; HEK293T ELG1-luciferase reporter, luminescence, 16 h; Potency, µM (titrated, usually from 46 µM), for inactives: top-dose activity change, positive = activation, usual class: activators; 330,000 compounds, 1.3% hits; AID 504466, 2011; also: % of control where 0% means no effect; nearly all actives have a fitted effect of over 60% in size
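After overnight (16 hr) compound treatment at 37 °C, ELG1-luciferase HEK293T cells were lysed with ONE-Glo; luminescence quantified 30 min later at room temperature.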
NPC1 promoter act: qHTS Assay for NPC1 Promoter Activators; Potency, µM (series often up to 9.22 µM), for the others: top-dose activation, hits mostly activators; Huh7 NPC1 promoter luciferase reporter, 24 h; 320,000 compounds, 2.4% hits; also: % of control where 0% means no effect; nearly all actives have a fitted effect of over 60% in size
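NPC1 promoter–luciferase Huh7 cells; 24 h compound; luminescence.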
* marks the source's active call; other numbers are inactive results; [ ] = remark or other dose. In the library only some 7.5% were active in any assay of this set; here they are far more common. Calls follow the shape of the dose curve; as a rule, active = well fitted curve in the direction sought with a large enough effect; inconclusive = small, poorly fitted or top-dose-only effect, or another doubt; inactive = no such curve, though single readings can be large; an effect the other way counts as inactive or inconclusive. Potency is read from the fitted curve at half-maximal effect.

How did Cc1cnc(NC(=O)COc2cccc3c2OC(C)(C)C3)s1 do in these assays?
Rab9 prom act: -1%; SMN2 splice enh: 20µM*; Luc counter: 0%; FLuc counter: -4%; ELG1 genotoxic: -3%; NPC1 promoter act: -2%

What do the screens show for `Cc1cccc(NC(=O)c2snc3c(=O)[nH]cnc23)c1`?
Rab9 prom act: 3%; SMN2 splice enh: -11%; Luc counter: -5%; FLuc counter: 0%; ELG1 genotoxic: -2%; NPC1 promoter act: -2%

What do the screens show for `O=C(/C=C/c1cccc(Cl)c1)Nc1ccncc1`?
Rab9 prom act: 24%; SMN2 splice enh: -1%; Luc counter: -4%; FLuc counter: 17µM*; ELG1 genotoxic: 3%; NPC1 promoter act: 1%

How did Cn1cc(-c2cc3n(n2)CCC(=O)N3CCCC(=O)NCc2ccccc2)c2ccccc21 do in these assays?
FLuc counter: 4%

Results for COc1cccc(NC(=O)c2csc3c2CCCCC3)c1 ?
SMN2 splice enh: 13µM*; FLuc counter: 11µM*

What do the screens show for `CCOC(=O)c1ccc(CN(Cc2ccc(F)cc2)S(=O)(=O)c2ccc(F)c(C(=O)Nc3cc(Cl)ccc3OC)c2)cc1`?
FLuc counter: 3%

Results for Cc1ccc(-c2cc(C(=O)N3CC(C)OC(C)C3)c3ccccc3n2)o1 (stereo unspecified) ?
Rab9 prom act: -1%; FLuc counter: 11µM*; ELG1 genotoxic: 9%; NPC1 promoter act: -1%

Results for COc1ccc(C2=NCC(CSc3nnnn3C)S2)cc1 (stereo unspecified) ?
Rab9 prom act: 15%; SMN2 splice enh: -19%; Luc counter: -3%; FLuc counter: inconclusive; ELG1 genotoxic: inconclusive; NPC1 promoter act: 2%

What do the screens show for `Cc1ccc2nc(-c3cccc(NC(=O)c4cccc5c(Cl)cccc45)c3)oc2c1`?
SMN2 splice enh: 11%; FLuc counter: 2.4µM*

Results for CCCC(=O)Nc1ccc(-c2nc3ncccc3o2)cc1C ?
SMN2 splice enh: inconclusive; FLuc counter: -17%

How did CCCCN(CCCC)CCCNC(=O)c1ccc2nc(N3CCCCC3)sc2c1 do in these assays?
SMN2 splice enh: 15%; FLuc counter: 4%

What do the screens show for `CCC(Cn1nnc2ccccc2c1=O)NC(=O)Nc1cccc(Cl)c1` (stereo unspecified)?
SMN2 splice enh: -12%; FLuc counter: -10%

What do the screens show for `CC(=O)Nc1cc(-c2ccc(Cl)cc2)[nH]n1`?
Rab9 prom act: inconclusive; SMN2 splice enh: 22µM*; Luc counter: -7%; FLuc counter: inconclusive; ELG1 genotoxic: inconclusive; NPC1 promoter act: 3.5µM*

How did CCc1ccc(Nc2nnc(SCC(=O)NC(=O)c3cccn3C)s2)cc1 do in these assays?
Rab9 prom act: -6%; SMN2 splice enh: 11%; Luc counter: -2%; FLuc counter: inconclusive; ELG1 genotoxic: inconclusive; NPC1 promoter act: 1%

What do the screens show for `O=c1cc(-c2cccs2)oc2ccc(Cl)cc12`?
Rab9 prom act: 3.2µM*; FLuc counter: 4.8µM*; ELG1 genotoxic: inconclusive; NPC1 promoter act: 3.2µM*

How did COc1ccc(C(=O)Nc2cccc(C(C)=O)c2)cc1OC do in these assays?
Rab9 prom act: 7%; SMN2 splice enh: 14%; Luc counter: -17%; FLuc counter: inconclusive; ELG1 genotoxic: 18%; NPC1 promoter act: 18%

What do the screens show for `Cc1ccc(OC(=O)COc2ccccc2)c(-n2nc3ccccc3n2)c1`?
Rab9 prom act: 2µM*; SMN2 splice enh: 20%; Luc counter: -2%; FLuc counter: 8.5µM*; ELG1 genotoxic: 7.3µM*; NPC1 promoter act: 3.5µM*

What do the screens show for `COc1ccc(NC(=O)CCC(=O)N/N=C/c2cn(C)nc2C)cc1`?
Rab9 prom act: -1%; FLuc counter: 6%; ELG1 genotoxic: -3%; NPC1 promoter act: -3%

How did COc1cc(NC(=S)Nc2ccc3c(c2)OCCO3)cc(OC)c1OC do in these assays?
Rab9 prom act: 14%; FLuc counter: -19%; ELG1 genotoxic: 11%; NPC1 promoter act: 5%

Results for COCCN(C(=O)Nc1ccc(OC)cc1)c1nc2ccccc2s1 ?
Rab9 prom act: 9%; FLuc counter: -22%; ELG1 genotoxic: 1%; NPC1 promoter act: 12%

Results for CCOC(=O)Cn1c(=O)n(CC2CCCO2)c2nc(-c3ccc(OCC)cc3)nc(C(N)=O)c21 (stereo unspecified) ?
FLuc counter: 0%

How did CC(Cc1cccs1)NC(=O)Nc1ccc(Cl)c(Cl)c1 (stereo unspecified) do in these assays?
Rab9 prom act: inconclusive; SMN2 splice enh: 6%; Luc counter: 3%; FLuc counter: 21µM*; ELG1 genotoxic: 2%; NPC1 promoter act: inconclusive

Results for CCCOC(=O)c1ccc(OCC(O)Cn2c(C)nc3ccccc32)cc1 (stereo unspecified) ?
Rab9 prom act: -31%; SMN2 splice enh: -88%; Luc counter: 1%; FLuc counter: 3%; ELG1 genotoxic: 10µM*; NPC1 promoter act: -22%

Results for CC1CCCCN1C(=O)Cn1c(=O)oc2cc(S(=O)(=O)N3CCCC3)ccc21 (stereo unspecified) ?
Rab9 prom act: -54%; FLuc counter: -2%; ELG1 genotoxic: -3%; NPC1 promoter act: -4%

How did COc1cccc(C(=O)OCC(=O)c2ccc(Br)s2)c1OC do in these assays?
Rab9 prom act: 16%; FLuc counter: 8.5µM*; ELG1 genotoxic: -3%; NPC1 promoter act: -3%

How did O=C(NCCOc1ccccc1)c1cncc(Br)c1 do in these assays?
Rab9 prom act: inconclusive; SMN2 splice enh: 5%; Luc counter: 4%; FLuc counter: inconclusive; ELG1 genotoxic: 16µM*; NPC1 promoter act: inconclusive

Results for COc1cc(-c2nc(-c3ccc(NC(=O)c4ccc5c(c4)OCO5)cc3)no2)cc(OC)c1OC ?
Rab9 prom act: -1%; SMN2 splice enh: 73%; Luc counter: -9%; FLuc counter: inconclusive; ELG1 genotoxic: 13µM*; NPC1 promoter act: 2%
